Assay results reported in the supplement of paper PMC3334620.
In all, about 33,000 sequences were measured (“E-score (-0.5 to 0.5)”: median about -0.053, highest 2% from about 0.37 on). Many of the other results were omitted from the sample, so the highest values are more common in it than they were.

The sequences below were run against Hap1 (UniProt P0CE41) (assay: PBM E-score (8-mer binding enrichment) (E-score (-0.5 to 0.5)); higher = stronger / more preferred TF binding). Settings: protein concentration: 200 nM; construct: GST-DNA-binding domain.
Sequence of UniProt P0CE41 (P0CE41 whole entry, the tested form may be a part): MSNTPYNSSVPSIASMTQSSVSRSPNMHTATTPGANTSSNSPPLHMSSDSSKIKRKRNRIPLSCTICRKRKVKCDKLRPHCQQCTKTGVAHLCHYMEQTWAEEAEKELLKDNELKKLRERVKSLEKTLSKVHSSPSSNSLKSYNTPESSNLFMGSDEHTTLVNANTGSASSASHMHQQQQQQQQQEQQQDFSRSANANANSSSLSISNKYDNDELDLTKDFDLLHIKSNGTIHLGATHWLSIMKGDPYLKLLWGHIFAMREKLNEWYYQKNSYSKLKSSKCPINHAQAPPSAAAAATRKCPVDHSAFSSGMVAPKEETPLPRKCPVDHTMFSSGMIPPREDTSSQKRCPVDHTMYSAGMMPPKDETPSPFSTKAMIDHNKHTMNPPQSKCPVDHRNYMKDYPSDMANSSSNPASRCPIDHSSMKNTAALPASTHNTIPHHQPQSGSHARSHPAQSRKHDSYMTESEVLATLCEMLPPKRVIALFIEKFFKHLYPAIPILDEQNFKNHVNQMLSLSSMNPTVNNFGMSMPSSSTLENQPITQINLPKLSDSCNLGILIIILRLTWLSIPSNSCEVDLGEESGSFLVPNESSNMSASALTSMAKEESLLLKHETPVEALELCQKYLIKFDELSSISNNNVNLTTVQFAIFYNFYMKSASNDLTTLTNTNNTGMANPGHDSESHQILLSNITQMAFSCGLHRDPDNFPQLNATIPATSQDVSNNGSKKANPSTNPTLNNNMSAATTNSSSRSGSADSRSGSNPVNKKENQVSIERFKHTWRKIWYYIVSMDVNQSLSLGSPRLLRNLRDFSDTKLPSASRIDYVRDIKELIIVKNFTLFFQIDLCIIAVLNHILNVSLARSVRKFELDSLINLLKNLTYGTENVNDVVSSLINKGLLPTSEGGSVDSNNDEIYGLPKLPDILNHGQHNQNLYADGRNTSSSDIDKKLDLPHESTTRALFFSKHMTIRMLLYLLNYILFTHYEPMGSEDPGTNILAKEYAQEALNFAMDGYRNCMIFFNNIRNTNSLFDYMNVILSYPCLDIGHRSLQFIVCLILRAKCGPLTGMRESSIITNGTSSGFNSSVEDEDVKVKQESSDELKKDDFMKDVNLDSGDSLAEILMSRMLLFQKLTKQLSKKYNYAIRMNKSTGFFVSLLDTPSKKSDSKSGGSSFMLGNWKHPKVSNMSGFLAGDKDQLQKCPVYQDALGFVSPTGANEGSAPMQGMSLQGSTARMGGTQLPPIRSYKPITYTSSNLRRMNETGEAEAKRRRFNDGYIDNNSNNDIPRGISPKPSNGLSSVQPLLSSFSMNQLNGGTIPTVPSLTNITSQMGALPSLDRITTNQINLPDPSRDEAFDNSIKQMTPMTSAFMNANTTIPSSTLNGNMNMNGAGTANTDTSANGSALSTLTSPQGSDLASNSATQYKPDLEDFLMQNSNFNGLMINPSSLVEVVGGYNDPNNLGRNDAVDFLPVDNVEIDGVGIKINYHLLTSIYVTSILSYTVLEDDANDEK
Experimental: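 Universal 'all 10-mer' protein binding microarrays (Agilent AMADID 015681) probed with GST-tagged S. cerevisiae TFs (full-length or DBD) made by in vitro transcription/translation (PURExpress), about 100-200 nM. Bound TF was detected with fluorescent anti-GST. Each ungapped 8-mer (which stands for itself and its reverse complement) is scored by the PBM enrichment score (E-score), a modified Wilcoxon-Mann-Whitney statistic from -0.5 to +0.5, computed with the Universal PBM Analysis Suite. Scale: above 0.35 generally sequence-specific binding.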

| Sequence | PBM E-score |
| --- | --- |
| CTACTAAC | -0.214 |
| AGAACTCG | 0.0147 |
| ATTTTCGG | 0.396 |
| GTTCGGTA | 0.249 |
| GGGATGTA | 0.124 |
| CCCTTAAG | 0.13 |
| AATTCCGT | 0.414 |
| GCCGTTAA | 0.346 |
| CCGCTCAA | 0.0207 |
| GCCGCTTA | 0.073 |
| AATCCGCG | 0.244 |
| CACCCCAC | -0.026 |
| CTCCGGTA | 0.439 |
| GCGGAGGA | 0.17 |
| AACCGGAG | 0.425 |
| CGGGTGGC | 0.152 |
| AATCGGGA | 0.159 |
| AATGTCCT | -0.144 |
| CACGGACC | 0.341 |
| CGCCGATC | 0.326 |
| CCGCTATA | 0.27 |
| ACGAAATC | 0.0404 |
| CCCGAGCG | 0.354 |
| TCTCCAGA | -0.0567 |
| AGACACGG | 0.0548 |

| Sequence | PBM E-score |
| --- | --- |
| CGGATGGA | 0.238 |
| CGTGTTTA | 0.038 |
| CGCCGGCA | 0.349 |
| GCCCTCGC | -0.0401 |
| TCCGAGAA | 0.381 |
| CCGTTATA | 0.311 |
| ATACCGGG | 0.416 |
| ATCCGTTG | 0.301 |
| CCAGACGA | -0.0873 |
| ACGGACTA | 0.237 |
| CAGCTACA | -0.156 |
| ATCGGGCC | 0.324 |
| CTCCGGTC | 0.431 |
| AGCGCCAT | -0.113 |
| CACCCTAC | -0.27 |
| CGGAAACA | 0.384 |
| GTCCCGAC | 0.243 |
| ATCCGAGA | 0.346 |
| AAGTCCGC | 0.427 |
| CTCTCGGC | 0.318 |
| CGGGGTGA | 0.214 |
| ACGCCCGC | 0.183 |
| CCCGAGAA | 0.351 |
| AGGGAGAA | -0.0602 |
| GAACGCAA | -0.0397 |

| Sequence | PBM E-score |
| --- | --- |
| CCGATGCA | 0.242 |
| TACTCCGA | 0.375 |
| ACCGATGA | 0.223 |
| CTCGGGAC | 0.263 |
| CTAACGGA | 0.38 |
| CTCGGACC | 0.375 |
| CCCGGGCC | 0.387 |
| GGGCGGTA | 0.315 |
| GCGTCCGA | 0.305 |
| AGTCCAAG | -0.404 |
| ATTTCCGA | 0.432 |
| CTGAGATC | -0.171 |
| TCCGCCCA | 0.209 |
| GGATATAC | 0.319 |
| TACGGACA | 0.291 |
| CTCCTGGA | -0.254 |
| ATATCGTC | 0.0615 |
| GGGTTATA | 0.0789 |
| ATATCGCG | 0.314 |
| AGGTTTTA | 0.0786 |
| AAAATCCG | 0.437 |
| GAAATCGC | 0.196 |
| CCTCCGAA | 0.334 |
| CGCGGACA | 0.335 |
| AAACCAAG | -0.0855 |

| Sequence | PBM E-score |
| --- | --- |
| GTATCCCA | -0.135 |
| TCAGCAAA | -0.157 |
| AGTATGCC | 0.0174 |
| GGCATAAA | 0.102 |
| ATACGTTA | -0.106 |
| AGGGAATA | 0.127 |
| ACCGGCCC | 0.329 |
| CTCTCGAA | -0.332 |
| GGTAGAAC | -0.243 |
| AACGGAGA | 0.357 |
| CAACTCCG | 0.398 |
| TGCCGTAA | 0.0155 |
| ACCATGAG | -0.129 |
| CCGAAGTC | 0.318 |
| CGCCGATA | 0.426 |
| ATCGGGTA | 0.283 |
| AGGGGATA | -0.167 |
| AGCGGCCG | 0.325 |
| ATTCCGAC | 0.307 |
| GATTTATA | 0.146 |
| ATCTCGGG | 0.356 |
| ATATCCGC | 0.387 |
| ATACCCGA | 0.398 |
| GACCCCGA | 0.285 |
| GGTCCGCA | 0.3 |

| Sequence | PBM E-score |
| --- | --- |
| CGTGCGAC | -0.0831 |
| GATGGTGC | -0.29 |
| CTGAGTTC | -0.0173 |
| CGAAAGAG | 0.0191 |
| CTGGCGGA | -0.0445 |
| CAGCTATG | -0.287 |
| CGACGTAG | -0.0488 |
| TCATAGGA | -0.112 |
| AGGTCGCA | 0.101 |
| CACCGCAC | 0.0364 |
| AGGTGCTA | -0.132 |
| AGTTTGTC | -0.117 |
| CGACGGAG | 0.287 |
| ACCGGCAA | 0.272 |
| CGGACGGC | 0.327 |
| CAGTCCGA | 0.366 |
| AACCCGGT | 0.365 |
| AGTATGTA | -0.162 |
| ACTCCGAT | 0.406 |
| CTACTAGC | 0.0698 |
| ACCCCGAA | 0.377 |
| CGATATCA | 0.234 |
| ACGCCTAC | -0.0649 |
| AATCAAAG | -0.129 |
| TTCGGAAA | 0.389 |

| Sequence | PBM E-score |
| --- | --- |
| GGGGCGAA | 0.127 |
| CAGTAAAC | 0.00777 |
| GACGGGGC | 0.0768 |
| CAGAACAA | -0.101 |
| ACCGGGCT | 0.334 |
| CTAACGGC | 0.184 |
| ATTATCCA | -0.0526 |
| CGGACGAA | 0.431 |
| CGGAACTA | 0.436 |
| ATGTTAGA | -0.336 |
| GCCAGGAA | -0.262 |
| CCGATACG | 0.42 |
| CCGTCGGA | 0.335 |
| ATGCCGGC | 0.287 |
| ATGCGGAG | 0.222 |
| CCGGAAAC | 0.426 |
| CCCCACTC | -0.186 |
| CGGGGGTA | 0.425 |
| CCGGGCGA | 0.376 |
| CGTCCGTA | 0.309 |
| CCGGAGAA | 0.428 |
| CCGAGCCG | 0.397 |
| GAGGGGTA | 0.0493 |
| ACATCCGG | 0.427 |
| ACGAGCCG | 0.0797 |

| Sequence | PBM E-score |
| --- | --- |
| TAAGAATA | -0.141 |
| AGTTCCGC | 0.278 |
| GCGTCACC | -0.0889 |
| ATAGCCAG | -0.293 |
| ACATCTCC | 0.283 |
| AGGACTTA | 0.18 |
| CCTGGTCC | 0.138 |
| AAACACCG | 0.388 |
| CCCCGGCG | 0.309 |
| GAATCAGC | -0.175 |
| CGCGATAG | 0.2 |
| GGATATCC | 0.236 |
| GTCCACAC | 0.0984 |
| AGCCCTTG | -0.311 |
| ACCGGAGT | 0.4 |
| GGTTTTAA | 0.334 |
| CGCCGCGA | 0.213 |
| CTTTCCGC | 0.194 |
| AATTCCCT | -0.106 |
| CGCCGTAG | 0.187 |
| AAGAACTT | -0.101 |
| ATTTTCGC | 0.0139 |
